According to the supplement of paper PMC12067926:

Legend:
Experiment in all cases: relative growth (AUC of 72 h growth curve relative to DMSO control, dAUC) (ratio); higher = more growth (less inhibition), active = hit call of the paper
Settings in all cases: 20 µM;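 active = growth AUC significantly below the DMSO wells by Dunnett test; inactive = the rest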
[1] = tested on: Aeromonas 1 (Aeromonas sp. AE235)
Summary of the method: (§1)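 Isolates from Icelandic stream sediments and Silwood Park soil, along with whole sediment communities, were grown in Luria–Bertani medium to carrying capacity and diluted 1:100 into 96-well plates with each chemical at 20 µM (1% DMSO). A600 was measured hourly for 72 h, and values were averaged over three biological replicates. Relative growth (dAUC) is the spline-integrated growth-curve area over the mean of the DMSO controls.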

[2] = tested on: Aeromonas 2 (Aeromonas sobria)
Summary of the method: as §1

[3] = tested on: Aeromonas 3 (Aeromonas popoffii)
Summary of the method: as §1

[4] = tested on: Argrobacterium 1 (Agrobacterium sp.)
Summary of the method: as §1

[5] = tested on: Arthrobacter 1 (Arthrobacter humicola)
Summary of the method: as §1

[6] = tested on: Arthrobacter 2 (Arthrobacter humicola)
Summary of the method: as §1

[7] = tested on: Arthrobacter 3 (Arthrobacter sp.)
Summary of the method: as §1

Community 10 = tested on: Community 10
Summary of the method: as §1

Community 4 = tested on: Community 4
Summary of the method: as §1

Community 6 = tested on: Community 6
Summary of the method: as §1

Community 7 = tested on: Community 7
Summary of the method: as §1

Community 8 = tested on: Community 8
Summary of the method: as §1

Community 9 = tested on: Community 9
Summary of the method: as §1

[8] = tested on: Flavobacterium 1 (Flavobacterium glaciei)
Summary of the method: as §1

[9] = tested on: Flavobacterium 2 (Flavobacterium succinicans)
Summary of the method: as §1

[10] = tested on: Hymenobacter 1 (Hymenobacter glaciei)
Summary of the method: as §1

[11] = tested on: Microbacterium 1 (Microbacterium arborescens)
Summary of the method: as §1

[12] = tested on: Neobacillus 1 (Neobacillus soli)
Summary of the method: as §1

[13] = tested on: Oryzobacter 1 (Oryzobacter terrae)
Summary of the method: as §1

[14] = tested on: Paenibacillus 1 (Paenibacillus castaneae)
Summary of the method: as §1

Measured: relative growth

COP(=S)(OC)Oc1nc(Cl)c(Cl)cc1Cl
inactive: [1] 1.04 | [2] 1.02 | [3] 1.01 | [4] 1.05 | [5] 0.769 | Community 10 0.856 | Community 4 0.867 | Community 6 0.987 | Community 7 1.04 | Community 8 1.06 | Community 9 1.03 | [9] 0.97 | [10] 0.99 | [11] 1.04 | [12] 1.01 | [13] 1.05 | [14] 0.874
active: [6] 0.312 | [7] 0.646 | [8] 0.348

CCOC(=O)CC(SP(=S)(OC)OC)C(=O)OCC (stereo not given)
inactive: [1] 1.06 | [2] 0.992 | [3] 1.02 | [4] 1.01 | [5] 1.22 | [6] 1.05 | [7] 0.98 | Community 10 0.992 | Community 4 1.15 | Community 6 1.09 | Community 7 1.04 | Community 8 0.99 | Community 9 1.14 | [8] 1.02 | [9] 1.02 | [10] 1.02 | [11] 1 | [12] 1.06 | [13] 1.1 | [14] 1.02

Cc1cc(C)nc(Nc2ccccc2)n1
inactive: [1] 0.974 | [2] 0.977 | [3] 1.07 | [4] 0.874 | [5] 0.948 | [6] 0.929 | [7] 1.03 | Community 10 1.07 | Community 4 0.984 | Community 6 1.04 | Community 7 1.09 | Community 8 1.03 | Community 9 1.03 | [8] 1.01 | [9] 0.983 | [10] 1.1 | [11] 1.03 | [12] 0.999 | [13] 0.978 | [14] 0.762

CSc1nnc(C(C)(C)C)c(=O)n1N
inactive: [1] 0.969 | [2] 1.01 | [3] 1.04 | [4] 0.991 | [5] 0.948 | [6] 1.06 | [7] 0.961 | Community 10 1.03 | Community 4 1.08 | Community 6 1.02 | Community 7 1 | Community 8 1.04 | Community 9 1.05 | [8] 1.03 | [9] 1.02 | [10] 1.04 | [11] 1 | [12] 1.02 | [13] 1.03 | [14] 1.02

OC(Cn1cncn1)(c1ccc(F)cc1)c1ccccc1F (stereo not given)
inactive: [1] 0.996 | [2] 1.04 | [3] 1.01 | [4] 1.02 | [5] 0.835 | [6] 1.11 | [7] 1.04 | Community 10 1.09 | Community 4 1.08 | Community 6 1.07 | Community 7 0.819 | Community 8 1.04 | Community 9 1.08 | [8] 1.12 | [9] 1.07 | [10] 1.13 | [11] 0.996 | [12] 1.08 | [13] 1.05 | [14] 1.05

COC(=O)N(OC)c1ccccc1COc1ccn(-c2ccc(Cl)cc2)n1
inactive: [1] 1.04 | [2] 0.927 | [3] 0.979 | [4] 1.04 | [5] 1.16 | [6] 1.02 | [7] 0.903 | Community 10 0.903 | Community 4 0.941 | Community 6 1.03 | Community 7 1.11 | Community 8 1.04 | Community 9 1.09 | [8] 0.969 | [9] 0.979 | [10] 1.08 | [11] 0.98 | [12] 1.03 | [13] 1.17 | [14] 0.944

Cc1nnc(-c2ccccc2)c(=O)n1N
inactive: [1] 0.991 | [2] 0.975 | [3] 0.993 | [4] 1.03 | [5] 0.986 | [6] 0.946 | [7] 1.04 | Community 10 0.899 | Community 4 0.882 | Community 6 0.909 | Community 7 1.12 | Community 8 0.974 | Community 9 0.918 | [8] 0.963 | [9] 0.956 | [10] 0.868 | [11] 1.01 | [12] 0.937 | [13] 1.12 | [14] 0.905

O=C(O)c1nc(Cl)ccc1Cl
inactive: [1] 0.95 | [2] 0.943 | [3] 0.997 | [4] 0.946 | [5] 1.03 | [6] 0.895 | [7] 0.963 | Community 10 0.892 | Community 4 0.903 | Community 6 0.972 | Community 7 1.17 | Community 8 0.994 | Community 9 0.937 | [8] 1.04 | [9] 0.962 | [10] 0.835 | [11] 0.977 | [12] 0.968 | [13] 0.889 | [14] 0.973

C[N+]1(C)CCCCC1
inactive: [1] 1.03 | [2] 1.01 | [3] 1.02 | [4] 0.994 | [5] 1.08 | [6] 0.96 | [7] 1.04 | Community 10 1.01 | Community 4 1.09 | Community 6 1.07 | Community 7 0.992 | Community 8 0.99 | Community 9 1.06 | [8] 1.03 | [9] 1.03 | [10] 1.08 | [11] 0.951 | [12] 1 | [13] 1.06 | [14] 1

CC(C)OC(=O)Nc1cccc(Cl)c1
inactive: [1] 0.932 | [2] 0.969 | [3] 1.05 | [4] 0.93 | [5] 0.95 | [6] 1 | [7] 0.964 | Community 10 1.17 | Community 4 1.11 | Community 6 1.13 | Community 7 1.07 | Community 8 1.01 | Community 9 1.09 | [8] 0.971 | [9] 1.03 | [10] 1.09 | [11] 1.04 | [12] 1.09 | [13] 0.999 | [14] 1.12

CS(=O)(=O)c1ccc(C(=O)C2C(=O)CCCC2=O)c([N+](=O)[O-])c1
inactive: [1] 0.965 | [2] 1 | [3] 0.97 | [4] 0.959 | [5] 1 | [6] 1.07 | [7] 1.02 | Community 10 1.02 | Community 4 1.06 | Community 6 1.04 | Community 7 0.957 | Community 8 1.06 | Community 9 1.04 | [8] 1.07 | [9] 1.04 | [10] 1.07 | [11] 1.04 | [12] 1.04 | [13] 1.01 | [14] 1.03

CN/C(=N/CC1CCOC1)N[N+](=O)[O-] (stereo not given)
inactive: [1] 1 | [2] 1.02 | [3] 1.05 | [4] 1.02 | [5] 1.01 | [6] 1.03 | [7] 0.998 | Community 10 0.953 | Community 4 1.09 | Community 6 1 | Community 7 1.01 | Community 8 1.03 | Community 9 1.04 | [8] 1.04 | [9] 1.02 | [10] 1.06 | [11] 1.02 | [12] 0.994 | [13] 0.957 | [14] 1.01

O=C(NCCc1ncc(C(F)(F)F)cc1Cl)c1ccccc1C(F)(F)F
inactive: [1] 0.997 | [2] 0.977 | [3] 0.973 | [4] 1.13 | [5] 0.873 | [6] 0.931 | [7] 1.01 | Community 10 0.806 | Community 4 0.994 | Community 6 0.939 | Community 7 0.935 | Community 8 0.961 | Community 9 1.05 | [8] 0.987 | [9] 0.962 | [10] 0.995 | [11] 1.02 | [12] 0.981 | [13] 1.11 | [14] 0.935

CN1COCN(Cc2cnc(Cl)s2)/C1=N\[N+](=O)[O-]
inactive: [1] 0.991 | [2] 0.983 | [3] 0.984 | [4] 1.04 | [5] 1.04 | [6] 1.02 | [7] 1.13 | Community 10 0.777 | Community 4 1.04 | Community 6 0.963 | Community 7 0.896 | Community 8 1.02 | Community 9 1.06 | [8] 1.02 | [9] 0.975 | [10] 0.998 | [11] 0.974 | [12] 1.01 | [13] 0.955 | [14] 0.945

CCSC(C)CC1CC(=O)C(/C(CC)=N/OC/C=C/Cl)=C(O)C1 (mixture of isomers)
inactive: [1] 0.981 | [2] 0.969 | [3] 0.986 | [4] 1.01 | [5] 0.93 | [6] 0.987 | [7] 0.986 | Community 10 0.965 | Community 4 1.09 | Community 6 1.01 | Community 7 1.02 | Community 8 1 | Community 9 1.12 | [8] 1 | [9] 0.981 | [10] 0.951 | [11] 1.03 | [12] 1.05 | [13] 1.03 | [14] 0.995

CC1(C)C(C=C(Cl)Cl)C1C(=O)OCc1cccc(Oc2ccccc2)c1 (stereo not given)
inactive: [1] 1.03 | [2] 0.961 | [3] 0.99 | [4] 1.04 | [5] 1.12 | [6] 0.851 | [7] 0.987 | Community 10 0.824 | Community 4 0.922 | Community 6 0.94 | Community 7 1.08 | Community 8 0.975 | Community 9 0.932 | [8] 0.977 | [9] 0.958 | [10] 0.989 | [11] 0.987 | [12] 1.05 | [13] 1.14 | [14] 0.894

CCNc1nc(Cl)nc(NC(C)C)n1
inactive: [1] 0.965 | [2] 0.972 | [3] 0.992 | [4] 1.01 | [5] 0.902 | [6] 1.03 | [7] 0.968 | Community 10 1.04 | Community 4 1.05 | Community 6 1.01 | Community 7 1.01 | Community 8 1.01 | Community 9 1 | [8] 1.05 | [9] 0.972 | [10] 1.06 | [11] 1.02 | [12] 1.03 | [13] 0.998 | [14] 1.01
